# In PubChem BioAssay (Tox21):
# Values without a mark were called inactive. Calls follow the shape of the dose curve; as a rule, active = well fitted activation curve with a large enough effect in the repeat runs; inconclusive = weak or mixed curves; inactive = flat fitted curve, though single readings scatter.
# Assay: Caspase-3/7 induction in CHO-K1 cells by small molecules, qHTS assay (AID 1346980); also: nearly all actives have a fitted effect of over 15% in size
# Conditions: CHO-K1 caspase-3/7 induction, Caspase-Glo luminescence, 17 h; series mostly up to 92.4 µM; caspase-3/7 activation: at the top concentration
# Excerpt: National Center for Advancing Translational Sciences [NCATS]
# NIH Chemical Genomics Center [NCGC]
# U.S. Environmental Protection Agency [EPA]
# National Institutes of Environmental Health Sciences [NIEHS]
# National Toxicology Program [NTP]
# Apoptosis is a process of programmed cell death and plays a central role in the development of multicellular organisms. It is a highly regulated process and induces cell death by activating caspases, which are the members of cysteine aspartic acid-specific protease (caspase) family. Caspases involved in apoptosis are classified by their mechanism of action as initiator caspases (caspase-2, -8, -9 and -10) and executioner caspases (caspase-3, -6, and -7). Inhibition of apoptosis results in number of cancers, autoimmune diseases, inflammatory diseases and viral infection. To identify small molecule compounds that induce apoptosis, a homogeneous, luminescent Caspase-Glo 3/7 assay was used. Wild type CHO-K1 cells were used to screen Tox21 libraries for identifying caspase-3/7 activity inducers.
# CHO-K1 cells were dispensed at 1,500 per well in 5uL of culture medium into white solid bottom 1536-well plates (Corning Life Sciences, Corning, NY) using a Multidrop Combi (Thermo Scientific, Waltham, MA) dispenser. The assay plates were incubated at 37 C and 5% CO2 for 5hr, and then 23nL of compounds dissolved in DMSO and positive control were transferred using a Pintool station (Wako, San Diego, CA). The assay plates were incubated at 37C and 5% CO2 for 17hr. For caspase-3/7 activity read, 4uL of Caspase-Glo 3/7 reagent (Promega Corporation, Madison, WI) was added to each well of the assay plates using Flying Reagent Dispenser (FRD, Aurora Discovery, San Diego, CA) and incubated the assay plates at room temperature for 30min. The luminescence signal was quantified using a ViewLux plate reader (Perkin Elmer, Shelton, CT).
# % is scaled to controls: 0 for no effect and ±100 for the full control effect.
row,SMILES,caspase-3/7 activation
1,CC(C)O.CC(C)O.OCCN(CCO)CCO.OCCN(CCO)CCO.[Ti],0.0318%
2,C=CC(=O)OC,0.0396%
3,CCC(Br)(CC)C(=O)NC(N)=O,0.0565%
4,ClC=C(Cl)Cl,-0.0677%
5,CC(C)N(CCC(C(N)=O)(c1ccccc1)c1ccccn1)C(C)C (stereo not given),-1.42% [at 42.5 µM]
6,O=C1CN=C(c2ccccc2)c2cc(Cl)ccc2N1CC1CC1,4.14%
7,C/C=C/C=O,-0.459%
8,CCOC(=O)COc1cc(-c2nn(C)c(OC(F)F)c2Cl)c(F)cc1Cl,-0.0907%
9,CC(C)(C)C(O)C(Oc1ccc(Cl)cc1)n1cncn1 (stereo not given),-1.17%
10,CC(C)(OO)c1ccccc1,-0.441%
11,CCCCN=C=O,-0.155%
12,C=CCN1CC[C@]23c4c5ccc(O)c4O[C@H]2C(=O)CC[C@@]3(O)[C@H]1C5,-0.297% [at 42.5 µM]
13,COCC(C)N(C(=O)CCl)c1c(C)csc1C (stereo not given),-1.17%
14,COP(=S)(Oc1cc(Cl)c(Br)cc1Cl)c1ccccc1 (stereo not given),1.24%
15,C[C@]12CC[C@H]3[C@@H](CCC4=CC(=O)CC[C@@H]43)[C@@H]1CC[C@@H]2OC(=O)CCC1CCCCC1,1.21% [at 42.5 µM]
16,C=CC(=O)OCCCCO,-2.26%
17,Cc1c(F)c(F)c(COC(=O)C2C(/C=C(\Cl)C(F)(F)F)C2(C)C)c(F)c1F (stereo not given),0.315%
18,O=C(CBr)c1ccccc1,4.57%
19,O=NN1CCCCCC1,1.56%
20,N#CCc1ccccc1,-0.46%

row,SMILES,caspase-3/7 activation
1,CN(C)c1ccc(N(C)C)cc1,-0.75%
2,CN1C(=O)NC(=O)C(C)(C2=CCCCC2)C1=O (stereo not given),0.133% [at 42.5 µM]
3,CNC(C)Cc1ccccc1OC (stereo not given),1.29% [at 42.5 µM]
4,Cl/C=C\C[N+]12CN3CN(CN(C3)C1)C2,0.495%
5,N#CCC#N,4.04%
6,CC1Sc2c(C(=O)O)c(=O)c3cc(F)c(N4CCNCC4)cc3n21 (stereo not given),-0.315% [at 42.5 µM]
7,O=[Se]=O,-5.42% [at 42.5 µM]
8,O=S(=O)(O)C(F)(F)C(F)(F)C(F)(F)C(F)(F)F,-2.51%
9,CO/C=C(/C(=O)OC)c1ccccc1COc1cccc(C(F)(F)F)n1,-3.81%
10,O=C(O)C(F)(F)C(F)(F)C(F)(F)C(F)(F)C(F)(F)C(F)(F)C(F)(F)C(F)(F)C(F)(F)C(F)(F)F,0.027%
11,CC(=O)CCC(C)=O,-1.22%
12,O=S(=O)(Cl)c1ccccc1,0.511%
13,N#Cc1cc(I)c(O)c(I)c1,-3.4%
14,ClCC(Br)CBr (stereo not given),0.653%
15,CCOP(=S)(OCC)Oc1cc(Cl)c(Br)cc1Cl,0.476%
16,CN1[C@@H]2CC[C@H]1CC(OC(=O)c1cc(Cl)cc(Cl)c1)C2 (stereo not given in full),-0.748% [at 42.5 µM]
17,Cn1sc(Cl)cc1=O,1.99%
18,NC(=O)C(Cl)(Cl)Cl,0.0144%
19,Clc1ccc(C2(Cn3cncn3)CC(Br)CO2)c(Cl)c1 (stereo not given),0.204%
20,COC(N)=O,0.488%
